PubChem BioAssay (Tox21)
“And” between values parts separate entries of the source, which are not always exact repeats. Identical values can stand only once. Results filed as inconclusive are left out. The source made the active and inactive calls. Calls come from the whole dose curve; as a rule, active = well fitted inhibition curve with a large enough effect in the signal ratio in the repeat runs; inconclusive = weak or mixed curves, or effect the other way; inactive = flat fitted curve, though single readings scatter; the % refers to the signal ratio.

Assay: qHTS assay for small molecule disruptors of the mitochondrial membrane potential (AID 720635)
Details: HepG2 mitochondrial membrane potential, Mito-MPS dye ratio; series mostly up to 83.2 µM; ratio activity, negative = MMP loss: at the top concentration
Description: U.S. Tox21 Program National Center for Advancing Translational Sciences [NCATS] NIH Chemical Genomics Center [NCGC] U.S. Environmental Protection Agency [EPA] National Institutes of Environmental Health Sciences [NIEHS] National Toxicology Program [NTP] U.S. Food and Drug Administration [FDA] Tox21 Assay Overview: Mitochondrial membrane potential (MMP), one of the parameters for mitochondrial function, is generated by mitochondrial electron transport chain that creates an electrochemical gradient by a series of redox reactions. This gradient drives the synthesis of ATP, a crucial molecule for various cellular processes. Measuring MMP in living cells is commonly used to assess the effect of chemicals on mitochondrial function. […] The dye accumulates in the mitochondria of healthy cells as aggregates, with red fluorescence. The mitochondrial potential collapses and the dye can no longer accumulate in the mitochondria and remains in the cytoplasm in monomers, with green fluorescence.
Tox21 Assay Protocol Summary: 2,000 HepG2 cells in 5 uL/well were dispensed into black, clear-bottom 1536-well plates using a Multidrop Combi (Thermo Scientific) dispenser. The assay plates were incubated overnight at 37C to allow cells to attach to the wells, followed by the transfer of 23 nL compound or DMSO vehicle by a pin tool (Kalypsys). The plates were incubated for 1 hr at 37C and 5% CO2, followed by the addition of 5 uL of 2X Mito-MPS dye (BD Biosciences) into each well using Flying Reagent Dispenser (Aurora Discovery) and then following 30 min incubation at 37C. Fluorescence intensity (490nm excitation and 535nm emission for monomers; and 540nm excitation and 590nm emissions for aggregates) was measured using an Envision plate reader.
% is set by controls: 0 for no effect and ±100 for the full control effect; potency is the fitted concentration of half-maximal effect.

Compound	Potency	ratio activity, negative = MMP loss
O=[N+]([O-])c1ccc(O)cc1C(F)(F)F	3.44 µM (active)	–
O=C1c2ccccc2C(=O)N1SC1CCCCC1	54.4 µM (active) and 48.6 µM (active)	–
NC(=S)NC(N)=S	–	20.2% (inactive)
O=C(O)c1cc(N=Nc2ccc([N+](=O)[O-])cc2)ccc1O	53.5 µM (active)	–
CCC(CC)(CC(=O)Nc1cccc(/C=C/c2nc(C3CCC3)cs2)c1)C(=O)O	27.8 µM (active)	–
O=c1oc2cc(O)ccc2c2oc3cc(O)ccc3c12	58.6 µM (active)	–
CC(C)CCOC(=O)/C=C/c1ccccc1	–	9.75% [at 95.3 µM] (inactive)
Nc1nc(N)nc(-c2cc(Cl)ccc2Cl)n1	–	12.9% (inactive)
CC/C=C\CCCCCO	–	14.6% (inactive)
Cc1cc(-n2nc3ccc(Cl)cc3n2)c(O)c(C(C)(C)C)c1	–	5.95% (inactive)
Cc1ccc(C(C)C)cc2c(C)ccc1-2	–	27.6% (inactive)
CCCCCCCCCCCCOCCOCCOCCOCCOCCOCCOCCOCCOCCO	19.7 µM (active)	–
CC(N=C(NC#N)Nc1ccncc1)C(C)(C)C (stereo not given)	–	8.01% (inactive)
COCCOc1cc2cc(C(=O)NC3CCN(C(C)C)CC3)n(CC(=O)Nc3ccc(Cl)cn3)c2cn1	–	9.67% (inactive)
O=C(Oc1ccccc1)Oc1ccccc1	–	-17.4% (inactive)
CC(C)NC[C@@H](O)COc1ccc(CC(N)=O)cc1	–	-16.5% (inactive)
CNC(=O)c1ccccc1Sc1ccc2c(/C=C/c3ccccn3)n[nH]c2c1	2.37 µM (active)	–
c1ccsc1	–	20% (inactive)
Cc1cc(C(C#N)c2ccc(Cl)cc2)c(Cl)cc1NC(=O)c1cc(I)cc(I)c1O (stereo not given)	2.37 µM (active)	–
CN1CCN(Cc2cc(-c3ccc4[nH]c(=O)oc4c3)co2)[C@@H](c2ccc(F)cc2)C1	14.8 µM (active)	–

Compound	Potency	ratio activity, negative = MMP loss
CCCCCCCCCCCCCC[N+](C)(C)Cc1ccccc1	11.9 µM (active) and 27.7 µM (active)	–
O=C1NC(=O)[C@@H]2CC=CC[C@H]12	–	-11.3% (inactive)
ClCCl	–	11.8% (inactive)
CCn1c2ccccc2c2cc([N+](=O)[O-])ccc21	30.6 µM (active)	–
Cc1ccc(C)cc1	–	9.36% (inactive)
C#C[C@]1(OC(C)=O)CC[C@H]2[C@@H]3CCC4=C/C(=N/O)CC[C@@H]4[C@H]3CC[C@@]21CC	13.3 µM (active)	–
CC[N+](CC)(CC)CCOc1ccc(/C=C/c2ccccc2)cc1	–	-19.8% (inactive)
CCC(CC)C(C)CCOC(C)=O (stereo not given)	–	24.6% (inactive)
CC[N+](CC)(CC)CCOC(=O)C(C1CCCC1)C1CCCC1	–	11.2% (inactive)
CCCCCc1ccc(Cl)cc1	–	5.67% (inactive)
OC[C@H]1O[C@H](O[C@H]2O[C@H](CO)[C@@H](O)[C@H](O)[C@H]2O)[C@H](O)[C@@H](O)[C@@H]1O	–	6.92% [at 95.3 µM] (inactive)
Cc1c(C)c([N+](=O)[O-])c(C(C)(C)C)c([N+](=O)[O-])c1C	30.6 µM (active)	–
Cc1ccc(C(=O)O)cc1	–	12% [at 95.3 µM] (inactive)
CN(C)c1ccc(C(=C2C=CC(=[N+](C)C)C=C2)c2ccc(N(C)C)cc2)cc1	139 nM (active) and 30.5 nM (active) and 68.6 nM (active)	–
CCCCCCCCCCCCOC(=O)c1ccc(O)cc1	3.46 µM (active)	–
CCc1oc2ccccc2c1C(=O)c1cc(I)c(O)c(I)c1	2.66 µM (active)	–
C=Cc1ccccc1C=C	–	5.98% [at 258 µM] (inactive)
O=C(O)[C@H](O)[C@@H](O)[C@H](O[C@@H]1O[C@H](CO)[C@H](O)[C@H](O)[C@H]1O)[C@H](O)CO	–	6.89% [at 39.1 µM] (inactive)
Cc1cc(C(C)(C)C)c(O)c(C)c1Cn1c(=O)n(Cc2c(C)cc(C(C)(C)C)c(O)c2C)c(=O)n(Cc2c(C)cc(C(C)(C)C)c(O)c2C)c1=O	9.69 µM (active)	–
CN(C)C(=O)COC(=O)Cc1ccc(OC(=O)c2ccc(N=C(N)N)cc2)cc1	–	-20.6% (inactive)
